Measurements taken from PubChem BioAssay (NCATS).
Where “and” joins values, the source holds several entries; their conditions need not be identical. Equal entries are not always repeated. Values without a mark were called inactive. Calls of active or inactive are those of the source. Calls come from the whole dose curve; as a rule, active = well fitted activation curve with a large enough effect; inconclusive = small, poorly fitted or top-dose-only effect; inactive = no such curve, though single readings can be large or run the other way.

Each compound was assayed against Cytochrome P450 3A4 (Homo sapiens) (UniProt P08684) (assay: qHTS Assay for Activators of Cytochrome P450 3A4 (AID 885; note: nearly all actives have a fitted effect of over 65% in size)). Conditions: recombinant CYP3A4, Luciferin-PPXE luminescence, 60 min; series mostly up to 57.1 µM; activity change, positive = activation: at the top concentration.
Outline: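 Human CYP3A4 dealkylates Luciferin-PPXE to luciferin, which luciferase detection converts to light. Substrate was at its KM (25uM), buffer 200mM KPO4, reaction 60 min at RT.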
Potency is the fitted concentration of half-maximal effect.

Chain of Cytochrome P450 3A4 (Homo sapiens) (P08684 whole entry, looked up): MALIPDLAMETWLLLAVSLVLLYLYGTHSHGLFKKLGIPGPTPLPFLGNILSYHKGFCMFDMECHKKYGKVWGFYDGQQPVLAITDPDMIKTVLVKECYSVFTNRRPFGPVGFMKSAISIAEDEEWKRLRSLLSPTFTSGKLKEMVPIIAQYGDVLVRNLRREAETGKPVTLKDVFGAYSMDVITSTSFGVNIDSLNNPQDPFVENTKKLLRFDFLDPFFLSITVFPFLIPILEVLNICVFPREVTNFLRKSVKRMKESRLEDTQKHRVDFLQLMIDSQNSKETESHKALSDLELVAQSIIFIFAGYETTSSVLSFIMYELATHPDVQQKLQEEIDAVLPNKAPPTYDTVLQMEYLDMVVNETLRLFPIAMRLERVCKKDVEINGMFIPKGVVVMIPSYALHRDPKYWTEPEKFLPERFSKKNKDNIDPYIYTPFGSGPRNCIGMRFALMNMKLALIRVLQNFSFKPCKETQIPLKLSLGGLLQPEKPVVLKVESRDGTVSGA

Structure (SMILES)	activity change, positive = activation	Potency
COc1cc(OC)c2c(OC)c(-c3ccc4c(c3)OCO4)c(=O)oc2c1	-103%	–
CCC1=C2CC[C@H]3C(=O)N(CC)C(=O)[C@H]3[C@H]2[C@@]2(C)C(=NCC(=O)OC)OC(=O)N2C1=O	-56.3%	–
COC(=O)c1cccc(C#CC(NP(=O)(c2ccccc2)c2ccccc2)c2ccccc2)c1 (stereo not drawn)	-41.1%	–
COc1c2c(cc3occ(-c4ccc5c(c4)OCO5)c(=O)c13)OC(C)(C)C=C2	-97.8%	–
C#CCCCO/N=C1/C[C@@H](O)[C@@H](O)[C@@H]2[C@@H]3C(=O)N(C4CCCCC4)C(=O)[C@H]3CC[C@@H]12	-78.4% [at 11.4 µM]	–
COc1c(-c2coc3cc4c(cc3c2=O)CC(OC(C)=O)C(C)(C)O4)ccc2c1C=CC(C)(C)O2 (stereo not drawn)	–	5.01 µM (active)
COc1cc(O)c(C(=O)/C=C/c2ccc(O)c(OC)c2)c(OC)c1	-99.4%	–
COc1ccc(O[C@H]2C=C[C@@H](c3ccccc3)O[C@H]2CO/N=C(/C)CCC(=O)OC[C@@H]2O[C@H](c3ccccc3)C=C[C@@H]2Oc2ccc(OC)cc2)cc1	-65.1% [at 11.4 µM]	–
O=C1C=CC(=C(c2ccc(O)cc2)c2ccc(O)cc2)C=C1	-77%	–
CC1(C)C(=O)C=C[C@@]2(C)C1C=C[C@@]1(C)C2CC[C@@]2(C)C(c3ccoc3)OC(=O)C3OC312 (stereo partly drawn)	-88.2%	–
C=CC(C1=CC(=O)C(OC)=CC1=O)c1ccc(OC)cc1 (stereo not drawn)	-65.2%	–
CCc1cc2c(nc1CC)CCN(CC/C(C)=N/O[C@@H](C)c1cn([C@H](CO)Cc3ccccc3)nn1)C2	-78.5% [at 11.4 µM] and -65.5% [at 11.4 µM]	–
COc1ccc(COC(=O)N/N=C2/C[C@@H](O)[C@@H](O)[C@@H]3[C@@H]4C(=O)N(c5cccc(Oc6ccccc6)c5)C(=O)[C@H]4CC[C@H]23)cc1	-68.2% [at 11.4 µM]	–
